# Compound activity (PubChem BioAssay)
# Rab7 wt GTP bind: alters GTP binding to wildtype dog Rab7; GTP binding activity (percent of control), % at 10 µM; GST-Rab7 beads, fluorescent GTP binding, flow cytometry; actives lie on both sides; untreated = 100%, excess cold GTP = 0%; actives 0.055% (n = 190,000);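 active means fluorescent GTP binding to Rab7 beads changed by at least 20 points from the 100% baseline, either direction, mostly lower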;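 further: median green fluorescence of bound Bodipy-FL-GTP per Rab7 bead population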
# Cdc42 wt GTP: human Cdc42 wildtype GTP binding change, either direction; P60953; AID 761; actives 0.2% (n = 190,000); GST-Cdc42 beads, Bodipy-GTP binding, flow cytometry; actives lie on both sides; percent activity (GTP binding), % at 10 µM;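 active means percent activity GTP binding at least 20 points away from the 100% baseline, either down as inhibitor or up as activator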;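 further: median bead fluorescence of bound Bodipy-FL-GTP at 100 nM; 0% = excess unlabeled GTP control and 100% = no compound control; below 100% means less GTP binding so inhibitor and above means activator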
# Target sequence (P60953 whole entry, looked up): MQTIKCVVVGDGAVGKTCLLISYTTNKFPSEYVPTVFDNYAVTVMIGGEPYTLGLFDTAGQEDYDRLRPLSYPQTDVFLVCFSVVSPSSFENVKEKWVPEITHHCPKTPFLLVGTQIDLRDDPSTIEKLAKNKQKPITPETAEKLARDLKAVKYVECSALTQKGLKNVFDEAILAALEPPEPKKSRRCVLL
# HRas wt GTP bind: changes GTP binding to wildtype human HRas. GST-Ras wt beads, Bodipy-FL-GTP binding, flow cytometry; actives lie on both sides. GTP binding activity, % at 10 µM. actives 0.14% (n = 190,000). AID 759;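 active means GTP binding activity at least 20% away from the 100% baseline, either lowered as inhibitor or raised as activator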;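 further: 0% = unlabeled GTP competition control and 100% = no-compound control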
# Target sequence (P01112 whole entry, looked up): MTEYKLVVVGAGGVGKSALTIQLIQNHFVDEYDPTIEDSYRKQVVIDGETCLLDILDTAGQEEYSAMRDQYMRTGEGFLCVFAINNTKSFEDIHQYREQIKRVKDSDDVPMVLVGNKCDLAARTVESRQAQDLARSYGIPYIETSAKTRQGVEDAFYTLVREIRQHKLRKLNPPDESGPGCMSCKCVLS
# Rab2 wt GTP: changes GTP binding to wildtype dog Rab2A, up or down; actives 0.19% (n = 190,000); P61105; GST-Rab2 wt beads, Bodipy-GTP binding, flow cytometry; GTP binding activity, % at 10 µM;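 active means GTP binding activity at least 20 points away from 100%, either lowered or raised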;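 further: 0% = beads with excess unlabeled GTP and 100% = no-compound control corrected for plate trend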
# Rac1 wt modul: human Rac1 wildtype GTP binding, inhibitors and activators; actives 0.27% (n = 190,000); GTP binding activity (% of control), % at 10 µM; P63000; GST-Rac1 beads, fluorescent GTP binding, flow cytometry; actives lie on both sides; 0 = cold GTP competed, 100 = untreated;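 active means GTP binding activity at least 20 points away from the 100% control level, either lower or higher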
# Rac1 mut GTP: human Rac1 activated mutant GTP binding change | P63000 | GST-Rac1 activated beads, fluorescent GTP binding, flow cytometry; actives lie on both sides; 100% means binding = to untreated wells | percent activity (GTP binding), % at 10 µM | actives 0.11% (n = 190,000);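 active means GTP binding at least 20 percentage points away from the 100% baseline, in either direction, so actives lie on both sides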
# Active calls of the source: *; [ ] = remark or other dose. A selection: hits, their analogues and other compounds. The true share with any hit is near 0.37%.
SMILES,Rab7 wt GTP bind,Cdc42 wt GTP,HRas wt GTP bind,Rab2 wt GTP,Rac1 wt modul,Rac1 mut GTP
COc1ccccc1NC(=O)CN(c1ccc(C)cc1)S(=O)(=O)c1c(C)n[nH]c1C,94,98,99,98,103,99
Cn1c(O)c(C2=c3ccccc3=NC2=O)[nH]c1=S,94,90,87,85,79*,90
Cc1cc(C)nc(NS(=O)(=O)c2ccc(N/C=C/C(=O)c3ccc(Cl)cc3)cc2)n1,100,99,98,98,99,99
Cn1c(=O)c2c(nc(N3CCc4ccccc4C3)n2C)n(C)c1=O,85,80*,81,81,69*,83
COc1ccc(Cn2c(N)c(C#N)c3nc4ccccc4nc32)cc1,99,99,96,97,99,97
CCOC(=O)CSc1ccc2nnc(-c3cccs3)n2n1,95,99,94,90,92,97
CCOc1ccc(CCNc2ccc3nnc(-c4ccccc4)n3n2)cc1OCC,88,79*,74*,76*,76*,89
CC(C)CCn1c(CN2CCN(Cc3ccccc3)CC2)nc2c1c(=O)n(C)c(=O)n2C,105,156*[activator],116,123*[activator],159*[activator],120*[activator]
Cc1ccc(NC(=O)C(C)NS(=O)(=O)c2ccc(F)cc2)cc1C (stereo unspecified),111,104,103,105,113,101
c1ccc(SCCOCCN2CCc3ccccc3C2)cc1,94,98,97,98,101,97
CCOC(=O)C1(Cc2cccc(F)c2)CCN(C(=O)c2cnc(C)cn2)CC1,96,97,96,95,99,94
Cn1cc(C=C2C(=O)CC(C)(C)CC2=O)c2ccccc21,20*,31*,38*,32*,33*,34*
CCCN(CC(=O)Nc1cc(Cl)cc(Cl)c1)CC(=O)Nc1ccc(F)c(F)c1F,97,92,98,98,100,99
COc1ccc(C(CC(=O)O)NC(=O)c2cc3cc(Br)ccc3oc2=O)cc1OC (stereo unspecified),83,77*,83,76*,80,76*
Cc1ncc(CC(=O)n2cc(C(=O)c3cc(F)ccc3O)cn2)s1,97,97,98,97,99,98
CCn1c(=N)c(S(=O)(=O)c2ccc(C)cc2)cc2c(=O)n3ccccc3nc21,95,81,84,84,74*,90
N#Cc1c(-c2cccc(Br)c2)cc(-c2ccco2)[nH]c1=O,86,79*,83,81,75*,76*
CC(C)n1c(O)c(N=Nc2ccc(Cl)nn2)c2ccccc21,117,116,121*[activator],129*[activator],114,117
O=C(CSc1nnc(COc2ccc(Cl)cc2)o1)N1CCOCC1,98,96,95,96,97,95
COc1ccc(/C=C2\N=C(SC)SC2=O)cc1OC,64*,82,81,77*,81,81
COc1ccc(S(=O)(=O)Cc2ccc(C(=O)N3CCN(c4ccc(Cl)cc4)CC3)o2)cc1,102,102,104,105,108,101
O=C(O)/C=C/C(=O)Nc1cccnc1,20*,31*,38*,31*,34*,34*
Cc1cc(NC(=O)c2cccc(C(=O)Nc3cc(C)on3)n2)no1,93,79*,80,80,88,91
O=C(O)c1ccc(NS(=O)(=O)c2ccc3c(c2)C(=O)c2ccccc2C3=O)cc1,88,80,83,81,72*,83
CCOc1cccc(-c2nn3c(-c4ccco4)nnc3s2)c1,91,80,80,78*,88,90
SMILES,Rab7 wt GTP bind,Cdc42 wt GTP,HRas wt GTP bind,Rab2 wt GTP,Rac1 wt modul,Rac1 mut GTP
Oc1ccc(NC(=S)N=Nc2c(O)[nH]c3ccccc23)cc1,101,71*,77*,75*,70*,86
O=C(Nc1nnc(CC(=O)N2CCOCC2)s1)c1cccs1,102,104,102,102,107,99
O=C(CSc1ncnc2ccccc12)NCC(=O)c1ccccc1,94,97,95,97,97,97
Cc1ccc(N=Nc2c(N)[nH]n3c(=O)cc(-c4ccccc4)nc23)cc1,83,79*,85,78*,79*,77*
COc1cc2[nH]c(=S)nc(NCCC(C)C)c2cc1OC,85,56*,64*,59*,52*,71*
CCOC(=O)N(NC(=O)C(O)(CC(C)C)CC(C)C)c1ccccc1,99,103,102,102,103,98
O=C(NCCc1ccccc1)c1cc(=O)[nH]c2ccccc12,90,94,94,95,95,98
COC(=O)c1ccc(COc2ccccc2/C=N/Nc2cccc(C(=O)O)c2)cc1,126*[activator],124*[activator],121*[activator],128*[activator],141*[activator],128*[activator]
Cc1cc(C)n(CC(O)Cn2c3ccc(Cl)cc3c3cc(Cl)ccc32)c(=O)n1 (stereo unspecified),96,100,99,96,102,99
COc1ccc2cc(C(=O)C3CCCN(C(=O)Cc4c(C)noc4C)C3)ccc2c1 (stereo unspecified),96,92,94,94,95,94
Cc1ccc(/C(N)=N/OC(=O)CCC2CCCCC2)cc1,96,102,109,114,133*[activator],107
Cc1cc2ccccn2c1C(=O)c1cc([N+](=O)[O-])cc([N+](=O)[O-])c1,24*,42*,45*,42*,32*,37*
COc1cccc(-c2cc(C(F)(F)F)c(C#N)c(=O)[nH]2)c1,85,81,83,78*,80,77*
O=C1/C(=C\c2ccc(-c3ccccc3Cl)o2)SC(=S)N1CC1CCCO1 (stereo unspecified),68*,63*,55*,62*,59*,59*
COc1cc(C(=O)OCC(=O)Nc2ccc3c(c2)OC(F)(F)O3)ccc1OCc1c(C)noc1C,28*,34*,43*,40*,39*,37*
COc1cc2c(cc1OC)-c1cc(NC3CCCCCC3)nc(=O)n1CC2,84,77*,75*,75*,80,86
CCCOC(=O)c1c(NC(=O)CCC(=O)O)sc2c1CCCCC2,91,81,83,76*,92,80
Cc1sc2nc3c(SC(C)C(=O)O)cc(C(=O)c4ccccc4O)cn3c(=O)c2c1C (stereo unspecified),89,83,87,85,75*,86
CS(=O)(=O)c1ccc(C(=O)OCC(=O)NC(=O)C2CCCCC2)cc1[N+](=O)[O-],100,68*,87,82,89,71*
